Data from PubChem BioAssay (EPA / NIEHS).
Activity calls are given as the source filed them. Rule for the calls: active = hit-call score of the fitted dose curve at least 0.9, where 1 is the maximum; inactive = score below 0.9.

experiment: ATG_Sox_CIS: Attagene CIS-FACTORIAL HepG2 Assay for human SRY-box transcription factor (SOX) (AID 2282960); conditions: HepG2 Attagene cis-factorial SOX reporter, mRNA; actives raise or lower the signal
Description: ATG_CIS is a cell-based, multiplexed-readout assay that uses HepG2, a human liver cell line, with measurements taken at 24 hours after chemical dosing in a 24-well plate.ATG_Sox_CIS is one of 52 assay component(s) measured or calculated from the ATG_CIS assay. It is designed to make measurements of mRNA induction, a form of inducible reporter, as detected with fluorescence intensity signals by Reverse transcription polymerase chain reaction (RT-PCR) and Capillary electrophoresis technology.Data from the assay component ATG_Sox_CIS was analyzed into 1 assay endpoint. This assay endpoint, ATG_Sox_CIS, was analyzed with bidirectional fitting relative to DMSO as the negative control and baseline of activity. Using a type of inducible reporter, measures of mRNA for gain or loss-of-signal activity can be used to understand the reporter gene at the transcription factor-level as they relate to the gene SOX1. Furthermore, this assay endpoint can be referred to as a primary readout, because this assay has produced multiple assay endpoints where this one serves a reporter gene function. To generalize the intended target to other relatable targets, this assay endpoint is annotated to the dna binding intended target family, where the subfamily is HMG box protein.
Human liver HepG2 cells are transiently transfected with multiple reporter transcription units (MRTUs) in 6-well plates using FuGene 6 reagent (Roche; 3 ml FuGene/1 mg DNA). The MRTU constructs are regulated by a cis-regulating element (promoter). […] A major difference between the CIS and TRANS system is that in CIS activities of endogenous TFs are measured, whereas the TRANS assay evaluates changes in activities of exogenous, chimeric NR-Gal4 proteins. […] At the end of 24 hour incubation, total RNA was isolated using TriZol reagent (Invitrogen). The isolated RNA is then reverse-transcribed using oligo(dT) primer and Mo-MLV reverse transcriptase (Invitrogen) with DNAse I (Ambion) treatment for 30 min. The one-tenth of the produced cDNA was amplified by PCR using Taq DNA polymerase (Invitrogen) and two reporter sequence-specific primers. The PCR products were fluorescently labeled by primer extension with 6-arboxyfluorescein (6-FAM) 5'-labeled reporter sequence-specific primer (2 min at 95 C, 20 s at 68 C and 10 min at 72 C) and these products were digested with 5U of HpaI (New England Biolabs) for 2h at 37 C. The fragments were purified using Qiaquick PCR columns (Qiagen), analyzed on an ABI 3130xL genetic analyzer (Applied Biosystems) with peak positions identified by using a set of X-rhodamine (ROX)-labeled MapMarker1000 molecular weight standards (BioVentures). The raw capillary electrophoresis data was processed using Attagraph software (Attagene).

| Structure (SMILES) | outcome |
| --- | --- |
| CC(C)c1ccc(O)c(C(C)C)c1 | inactive |
| CCOC(=O)/C=C\C(=O)OCC | inactive |
| O=C(O)/C=C/c1ccccc1 | inactive |
| C[N+](C)(C)CCCNS(=O)(=O)C(F)(F)C(F)(F)C(F)(F)C(F)(F)C(F)(F)C(F)(F)C(F)(F)C(F)(F)F | inactive |
| CN(C)Cc1cc(CN(C)C)c(O)c(CN(C)C)c1 | inactive |
| CC(CCC(=O)O)(c1ccc(O)cc1)c1ccc(O)cc1 | inactive |
| [Cl][Sc]([Cl])[Cl] | inactive |
| CC(=O)OCCc1ccccc1 | inactive |
| C1CNCCN1 | inactive |
| C=CC(=O)OCCCCCCOC(=O)C=C | inactive |
| CCC(C)(O)CCCC(C)C (stereo not given) | inactive |
| CC(c1cc(C(C)(C)C)cc(C(C)(C)C)c1O)c1cc(C(C)(C)C)cc(C(C)(C)C)c1O | inactive |
| O=C1CCCCC1C1CCCCC1 (stereo not given) | inactive |
| CCC1COC(=O)O1 (stereo not given) | inactive |
| CC(=O)c1ccc(S(=O)(=O)NC(=O)NC2CCCCC2)cc1 | inactive |
| CCOB(OCC)OCC | inactive |
| N=C1C=CC(=C(c2ccc(N)cc2)c2ccc(N)cc2)C=C1 | inactive |
| NC(=O)Nc1ccccc1 | inactive |
| CC(=O)OCc1ccccc1 | inactive |
| O=S(=O)(O)c1ccc(Nc2nc(Nc3ccc(C=Cc4ccc(Nc5nc(Nc6ccc(S(=O)(=O)O)cc6)nc(N(CCO)CCO)n5)cc4S(=O)(=O)O)c(S(=O)(=O)O)c3)nc(N(CCO)CCO)n2)cc1 | inactive |

| Structure (SMILES) | outcome |
| --- | --- |
| CCCCCCCCCCCC(=O)N(C)CC(=O)O | inactive |
| O=C(O)C(F)(F)C(F)(F)C(F)(F)C(F)(F)C(=O)O | inactive |
| Cc1ccc(S(=O)(=O)N=C=O)cc1 | inactive |
| CCCCC1C(=O)N(c2ccccc2)N(c2ccccc2)C1=O | inactive |
| CC(CC=O)CC(C)(C)C (stereo not given) | inactive |
| CC(=O)OC/C=C(/C)CCC=C(C)C | inactive |
| CCCCc1ccc(Cl)cc1 | inactive |
| C=C(C)OC(C)=O | inactive |
| CCN(CC)c1cccc(C)c1 | inactive |
| COC(C=C(C)CCC=C(C)C)OC | inactive |
| CCCCNS(=O)(=O)c1ccccc1 | inactive |
| O=C(O)c1cc(O)c2ccccc2c1O | inactive |
| CC1CC(=O)CC(C)(C)C1 (stereo not given) | inactive |
| CO[Si](C)(C)OC | inactive |
| CCCCOCC(C)O (stereo not given) | inactive |
| CC=CC(=O)OCC(C)C | inactive |
| N#Cc1ccc(C2CCCc3cncn32)cc1 (stereo not given) | inactive |
| CCCCOCCOC(=O)COc1ccc(Cl)cc1Cl | inactive |
| Cn1cccc1 | inactive |
| CC(C=O)c1ccccc1 (stereo not given) | inactive |
